This is a sample that favours compounds with a hit; in the whole collection about 0.37% have one here.
CBFb-RUNX1 inh: blocks binding between human CBF-beta and RUNX1; Q01196+Q13951; AlphaScreen CBFb-His/RUNX1-biotin binding, biochemical; Potency, µM (titrated, usually from 59.8 µM), without a hit: at the top dose activity, negative = inhibition, hits mostly inhibitors; 230,000 tested, under 10 active; AID 1477; note: % of control where 0% means no effect
Target sequence (Q01196 whole entry, looked up): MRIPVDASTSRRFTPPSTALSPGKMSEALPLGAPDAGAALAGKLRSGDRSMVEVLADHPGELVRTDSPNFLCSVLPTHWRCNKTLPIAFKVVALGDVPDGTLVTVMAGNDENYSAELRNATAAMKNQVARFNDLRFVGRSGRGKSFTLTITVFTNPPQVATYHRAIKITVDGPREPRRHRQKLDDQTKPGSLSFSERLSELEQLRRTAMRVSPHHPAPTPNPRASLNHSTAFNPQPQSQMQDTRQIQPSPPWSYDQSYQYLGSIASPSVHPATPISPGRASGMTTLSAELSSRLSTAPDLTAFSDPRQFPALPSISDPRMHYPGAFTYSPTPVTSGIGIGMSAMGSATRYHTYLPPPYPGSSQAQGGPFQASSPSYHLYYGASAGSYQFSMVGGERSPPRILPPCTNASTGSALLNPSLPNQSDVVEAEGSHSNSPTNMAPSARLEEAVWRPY
Target sequence (Q13951 whole entry, looked up): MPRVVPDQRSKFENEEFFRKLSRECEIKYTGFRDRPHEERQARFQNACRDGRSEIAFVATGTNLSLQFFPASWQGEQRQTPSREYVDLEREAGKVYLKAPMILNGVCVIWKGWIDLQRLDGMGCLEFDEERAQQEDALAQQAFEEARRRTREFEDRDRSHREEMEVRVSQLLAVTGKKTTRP
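Room-temperature protein-protein interaction test with 30 nM each of His-tagged CBF-beta and biotinylated RUNX1, 15 min with compound, then 90 min with nickel plus streptavidin beads. Signal read in AlphaScreen mode.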
IMPase Li cell: cell-permeable IMPase inhibitors with lithium potentiation; CHO-M1 cells, IP1 TR-FRET (IP-One), carbachol + lithium; Potency, µM (highest dose often 59.4 µM), without a hit: at the highest dose activity, negative = IMPase inhibition, most hits filed as inhibitors; 0.35% of 210,000 active;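 note: IP1 builds up when IMPase is blocked and the TR-FRET signal falls; potency is the fitted concentration of half-maximal effect; plate controls were basal vehicle for no effect and high inhibitor control for full effect; nearly all actives have a fitted effect of over 50% in size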
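Readout is a homogeneous TR-FRET IP1 immunoassay (Ex 320, Em 665 and 620), where raised cytosolic IP1 lowers signal. Cells were CHO-M1 treated 30 min at 37C with test compounds plus a little lithium; AC50 values came from Hill-equation fitting.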
A-T KAP1 phos: potential ataxia-telangiectasia treatment; F2112 A-T fibroblasts, KAP-1 phosphorylation AlphaLISA; neocarzinostatin DNA damage 30 min before lysis; Potency, µM (top dose mostly 57.5 µM), for inactives: at the highest dose activation, usual class: activators; 0.19% of 320,000 active; AID 485349; note: potency is the fitted concentration of half-maximal effect; % of control where 0% means no effect; nearly all actives have a fitted effect of over 45% in size
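ATM-like activity read as KAP-1 phosphorylation via AlphaLISA donor/acceptor antibody pairs after lysis and 6 hr at 25C. Cells were ATM-null patient fibroblasts (F2112, hTERT), dosed 60 min, then exposed to the DSB inducer NCS for 30 min.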
TSG101-PTAP inh: blocks PTAP/TSG101 interaction to inhibit HIV-1 budding; 340,000 tested, under 10 active; Q99816; Fluorescence polarization, FITC-PTAP peptide / Tsg101 binding; Potency, µM (titrated, usually from 115 µM), for the others: at the highest dose activity change, negative = inhibition, usual class: inhibitors; active = well fitted inhibition curve with a large enough effect in the main read-out, with a control signal flat, not every such curve was filed as active; inconclusive = small, poorly fitted or top-dose-only effect, or effect the other way, or a change in a side signal; inactive = no such curve, though single readings can be large or run the other way; note: potency is the fitted concentration of half-maximal effect; % of control where 0% means no effect
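Steps: Tsg101 binding domain dispensed (10 uM final), compounds pinned in DMSO, FITC-labeled PTAP-motif peptide added (50 nM final); after 20 min binding at room temperature, polarization measured.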
An asterisk follows results filed as active; u = inconclusive; x = no result shown; ! = repeats disagree; [ ] = remark or other dose. Unless noted, calls come from the whole dose curve; as a rule, active = well fitted curve in the direction sought with a large enough effect; inconclusive = small, poorly fitted or top-dose-only effect, or another doubt; inactive = no such curve, though single readings can be large; an effect the other way counts as inactive or inconclusive.

SMILES | CBFb-RUNX1 inh | IMPase Li cell | A-T KAP1 phos | TSG101-PTAP inh
O=C1CN(CC(=O)N2CCCCC2)c2ccccc2O1 | -11% | 0%[38.3 µM] | 7% | -5%
CCOC(=O)c1cc(-c2cc3ccccc3o2)nc2c1c(=O)[nH]c(=O)n2CCOC | 3% | 10µM* | 4% | -5%
Fc1ccc(-n2c(-c3ccc4ccccc4n3)n[nH]c2=S)cc1Cl | -6% | 2.8µM* | 1% | 2%
COc1ccc(-c2cn3c(C)c(C(=O)Nc4cc(NC(C)=O)ccc4OC)sc3n2)cc1 | -1% | 4.5µM* | 10% | -1%
COc1ccc2cc(CN(CC3COCCO3)S(=O)(=O)c3ccc(Cl)cc3)c(=O)[nH]c2c1 (stereo unspecified) | 7% | 7.1µM* | 8% | -9%
CCCCNc1c(-c2ccc(OC)c(SC3CCCCC3)c2)nc2ccc(Cl)cn12 | x | x | -7% | 0%
O=C(Nc1ccc(Cl)cc1)c1csc(-c2ccccc2)n1 | 5% | 6% | 18µM* | 0%
COc1ccccc1C1C(C(=O)c2cc3ccccc3o2)=C(O)C(=O)N1c1cc(C)on1 (stereo unspecified) | x | x | 0% | -3%
COc1cc2ccccc2cc1C(=O)Nc1nnc(-c2ccncc2)o1 | x | x | 2% | 0%
COc1ccc(C(CC(=O)O)NC(=O)c2sc3ccccc3c2Cl)cc1 (stereo unspecified) | 7% | 5.6µM* | -1% | -3%
O=c1[nH]ncc2c3ccccc3n(Cc3ccccc3F)c12 | -1% | 10µM* | 16% | -1%
O=C1CN(CC(=O)N2CCOCC2)c2ccccc2O1 | u | 50%[38.3 µM] | 28µM* | x
COc1ccc(-c2cc(C(=O)Nc3cccc(C(C)=O)c3)no2)cc1 | 2% | u | x | -4%
Cc1nn(Cc2ccccc2)c(C)c1/C=N/NC(=O)c1ccncc1 | 3% | x | -7% | -1%
COc1cc(/C=C2\CCOC2=O)cc(OC)c1OC | 4% | x | 1µM* | -1%
COc1ccc(CCNC(=O)NC(C(F)(F)F)C(F)(F)F)cc1OC | 8% | 19%[38.3 µM] | -1% | -5%
COc1ccccc1Cn1c(=O)c2ccccc2n2c(SCC(=O)N3CCCCC3)nnc12 | -2% | 10µM* | -7% | 0%
O=C(Nc1ccc(Cl)cn1)c1cc2c(s1)-c1ccccc1OC2 | 7% | x | 16µM* | -13%
Cc1ccc(S(=O)(=O)NCC(=O)OCC(=O)c2ccc(Cl)s2)cc1 | x | x | x | -4%
COc1ccccc1CNC(=O)CSc1nc(N)c(C#N)c(-c2cccs2)c1C#N | -3% | 3.5µM* | 11% | 2%
CCOc1c(C=C(C#N)C#N)c2ccccc2n1CC | 4% | 11% | 4% | -2%
O=C(CSc1ncnc2c1oc1ccccc12)c1cccs1 | 7% | 13µM* | -5% | 1%
COc1c2occc2c(OC)c2c(=O)cc(C(F)(F)F)oc12 | 5% | 14%[38.3 µM] | -3% | -9%
Cc1cccc(NC(=O)C2CC(O)CN2C(=O)OCc2ccccc2)c1 (stereo unspecified) | 8% | -1%[38.3 µM] | -1% | -3%
COc1ccc(-c2nc3cnc(N(C)C)nc3n(-c3ccccc3)c2=O)cc1 | x | -5% | x | x
SMILES | CBFb-RUNX1 inh | IMPase Li cell | A-T KAP1 phos | TSG101-PTAP inh
CCCn1nc(NC(=O)c2cccs2)c2cc3cc(OC)ccc3nc21 | u | 33%[38.3 µM] | u | -1%
O=Cc1ccc(N2N=C(c3ccccc3)CC2c2ccccc2)cc1 (stereo unspecified) | x | x | 34% | 7%
COC(=O)c1ccc(C(=O)Nc2ccc(F)cc2)cc1 | x | x | 28µM* | -1%
Cc1nn(Cc2ccccc2)c(C)c1/C=N/NC(=O)c1ccccc1O | 1% | x | 32µM* | 1%
CCCn1nc(NC(=O)c2ccncc2)c2cc3ccccc3nc21 | 1% | x | 13% | -2%
CCOC(=O)N1CCC(NC(=O)c2ccc3c(c2)sc2nc(-c4cccc(OC)c4)cn23)CC1 | -3% | 14% | 13% | x
COc1ccc(S(=O)(=O)NCCc2c[nH]c3ccc(C)cc23)cc1 | x | x | 0% | -1%
CCCN1CN(c2ccccc2)C(=S)N(c2ccccc2)C1 | 20% | x | 1.1µM* | -1%
COc1ccc(N2C(=O)CC(Sc3nnc(-c4ccccc4)o3)C2=O)cc1 (stereo unspecified) | 3% | 8.9µM* | -4% | -8%
COc1cccc(CNC(=O)c2nnn(CC(=O)Nc3c(C)cccc3C)c2N)c1 | x | x | 6% | -3%
Cc1cc(C)c2c(=O)cc(C(=O)NCc3ccccc3)oc2c1 | x | x | 35µM* | 0%
COc1cc2c(cc1OC)CN(C(=O)/C=C/c1cc(OC)c(OC)c(OC)c1)CC2 | x | x | 3.2µM* | -1%

Assay outcomes deposited in PubChem BioAssay by National Center for Advancing Translational Sciences (NCATS).
